Assay results published in PubChem BioAssay (EPA / NIEHS).
Records with an inconclusive call do not appear. Active and inactive are the calls of the source. How the source made its calls, unless noted: active means hit-call score of the fitted dose curve at least 0.9, where 1 is the maximum; inconclusive means response in the unintended direction; inactive means score below 0.9.

molecular target: PGR (gene 5241) (UniProt P06401); assay: TOX21_PR_LUC_Followup_Agonist: Tox21 HEK293 Progesterone Receptor (PR) Agonism Luciferase Follow-Up Assay (AID 2283937; active means hit-call score of the fitted dose curve at least 0.9, where 1 is the maximum; inactive means score below 0.9)
Sequence (P06401 whole entry, looked up): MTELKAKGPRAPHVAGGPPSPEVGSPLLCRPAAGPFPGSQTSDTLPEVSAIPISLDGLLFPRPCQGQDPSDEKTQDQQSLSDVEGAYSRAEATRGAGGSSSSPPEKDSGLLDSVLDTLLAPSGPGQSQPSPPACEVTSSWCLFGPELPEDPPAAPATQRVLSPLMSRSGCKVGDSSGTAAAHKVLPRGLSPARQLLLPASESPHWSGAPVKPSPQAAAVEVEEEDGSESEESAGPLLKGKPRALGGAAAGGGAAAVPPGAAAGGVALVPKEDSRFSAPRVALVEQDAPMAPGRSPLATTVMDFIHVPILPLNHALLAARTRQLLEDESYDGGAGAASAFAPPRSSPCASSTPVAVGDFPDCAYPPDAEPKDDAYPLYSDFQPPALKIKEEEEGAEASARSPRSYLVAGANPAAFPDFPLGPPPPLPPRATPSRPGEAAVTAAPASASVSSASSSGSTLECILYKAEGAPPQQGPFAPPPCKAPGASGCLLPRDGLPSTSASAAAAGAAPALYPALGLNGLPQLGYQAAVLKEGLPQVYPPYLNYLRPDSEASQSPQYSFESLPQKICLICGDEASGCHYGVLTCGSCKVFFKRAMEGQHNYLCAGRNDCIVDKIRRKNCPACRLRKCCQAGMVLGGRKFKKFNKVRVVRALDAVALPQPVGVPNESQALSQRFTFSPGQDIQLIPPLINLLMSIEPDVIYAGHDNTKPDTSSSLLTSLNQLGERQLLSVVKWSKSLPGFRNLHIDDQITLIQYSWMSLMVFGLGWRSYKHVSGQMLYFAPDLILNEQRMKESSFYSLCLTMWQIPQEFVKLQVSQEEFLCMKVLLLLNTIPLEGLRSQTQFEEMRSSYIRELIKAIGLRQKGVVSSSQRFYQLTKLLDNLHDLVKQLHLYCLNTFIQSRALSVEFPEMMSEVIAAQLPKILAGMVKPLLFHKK
How it was run: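 Seed HEK293-PR-A-luc cells, wait 5 h, add compounds in DMSO, incubate 16 h at 37C, add ONE-Glo, read luminescence after 30 min. Activity is increase over DMSO controls; run with a viability counter-screen.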

| Compound | outcome | AC50 |
| --- | --- | --- |
| CC(C)C[C@H](NC(=O)[C@H](Cc1ccccc1)NC(=O)c1cnccn1)B(O)O | inactive |  |
| O=C(Nc1ccc(Cl)c(Cl)c1)C1CC1 | inactive |  |
| Oc1ccc(N=Nc2ccccc2)cc1 | inactive |  |
| COC(=O)C1=C(C)NC(C)=C(C(=O)OCCN2CCN(C(c3ccccc3)c3ccccc3)CC2)C1c1cccc([N+](=O)[O-])c1 (stereo not drawn) | inactive |  |
| CC(C)C[C@H](NC(=O)[C@H](CCc1ccccc1)NC(=O)CN1CCOCC1)C(=O)N[C@@H](Cc1ccccc1)C(=O)N[C@@H](CC(C)C)C(=O)[C@@]1(C)CO1 | inactive |  |
| NC(=O)n1c(O)c(C(=O)c2cccs2)c2cc(Cl)ccc21 | inactive |  |
| COC(=O)C1=C(C)NC(COC(N)=O)=C(C(=O)OC(C)C)C1c1cccc(Cl)c1Cl (stereo not drawn) | inactive |  |
| C=C1C(CCl)(CCl)C2(Cl)C(Cl)C(Cl)C1(Cl)C2(Cl)Cl (stereo not drawn) |  | 8.97 µM (active) |

molecular target: Thyroid hormone receptor alpha (Rattus norvegicus) + Thyroid hormone receptor beta (Rattus norvegicus) (UniProt P18113+P63059); assay: TOX21_TR_LUC_GH3_Agonist_Followup: Tox21 GH3 Thyroid Hormone Receptor Agonism Luciferase Follow-Up Assay (AID 2283939)
Sequence (P63059 whole entry, looked up): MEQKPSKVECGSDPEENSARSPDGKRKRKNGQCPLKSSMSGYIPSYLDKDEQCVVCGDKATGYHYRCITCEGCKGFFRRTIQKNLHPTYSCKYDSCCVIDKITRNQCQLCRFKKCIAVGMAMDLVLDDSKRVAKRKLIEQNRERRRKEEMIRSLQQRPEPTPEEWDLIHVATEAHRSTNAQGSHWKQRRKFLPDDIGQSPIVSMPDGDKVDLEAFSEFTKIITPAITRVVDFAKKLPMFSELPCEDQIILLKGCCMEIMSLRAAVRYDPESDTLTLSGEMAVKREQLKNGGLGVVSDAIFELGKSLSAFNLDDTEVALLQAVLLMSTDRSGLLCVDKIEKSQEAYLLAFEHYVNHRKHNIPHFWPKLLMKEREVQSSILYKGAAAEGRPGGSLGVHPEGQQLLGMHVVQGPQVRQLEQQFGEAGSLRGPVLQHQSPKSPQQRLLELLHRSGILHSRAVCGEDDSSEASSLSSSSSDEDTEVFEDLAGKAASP
Sequence (P18113 whole entry, looked up): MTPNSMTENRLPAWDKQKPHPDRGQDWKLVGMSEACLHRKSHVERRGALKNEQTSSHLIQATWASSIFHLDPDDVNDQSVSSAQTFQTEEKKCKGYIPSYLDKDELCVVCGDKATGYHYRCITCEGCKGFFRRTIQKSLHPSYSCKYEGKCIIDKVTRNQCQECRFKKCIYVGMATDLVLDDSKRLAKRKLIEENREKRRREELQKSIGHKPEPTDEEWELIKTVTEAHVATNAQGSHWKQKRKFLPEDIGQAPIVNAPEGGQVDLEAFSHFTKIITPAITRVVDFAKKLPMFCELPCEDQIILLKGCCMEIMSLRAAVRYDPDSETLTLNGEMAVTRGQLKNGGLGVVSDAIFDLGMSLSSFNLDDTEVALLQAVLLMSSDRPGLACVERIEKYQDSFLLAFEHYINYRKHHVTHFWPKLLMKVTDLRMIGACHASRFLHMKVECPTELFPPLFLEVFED
How it was run: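 Agonist-mode confirmatory run: 15 concentrations (5 nM to 92 uM final) on GH3 rat pituitary cells, 24 h at 37C/5% CO2, T3 as positive control. Luminescence read with ONE-Glo after 30 min.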

| Compound | outcome | AC50 |
| --- | --- | --- |
| Cc1cc(-n2c(=O)[nH]c(=O)n(C)c2=O)ccc1Oc1ccc(S(=O)(=O)C(F)(F)F)cc1 | inactive |  |
| CC(C)(C)CC(C)(C)c1ccc(O)c(Cc2ccc(Cl)cc2Cl)c1 |  | 2.83 µM (active) |
| COc1cc(C)c(/C=C/C(C)=C/C=C/C(C)=C/C(=O)O)c(C)c1C |  | 0.767 µM (active) |

test system: not listed separately; assay: TOX21_PR_LUC_Followup_Agonist_viability: Viability Assessment in the Tox21 HEK293 Progesterone Receptor (PR) Agonism Luciferase Follow-Up Assay (AID 2283941);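 further: loss of signal means cytotoxicity so actives lower viability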
How it was run: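 Multiplexed viability endpoint of the PR agonist luciferase follow-up: HEK293-PR-A-luc cells treated 16 h at 37C, with viability scored as decrease in CellTiter-Glo ATP signal.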

| Compound | outcome |
| --- | --- |
| CC(C)C[C@H](NC(=O)[C@H](Cc1ccccc1)NC(=O)c1cnccn1)B(O)O | inactive |
| O=C(Nc1ccc(Cl)c(Cl)c1)C1CC1 | inactive |
| Oc1ccc(N=Nc2ccccc2)cc1 | inactive |
| COC(=O)C1=C(C)NC(C)=C(C(=O)OCCN2CCN(C(c3ccccc3)c3ccccc3)CC2)C1c1cccc([N+](=O)[O-])c1 (stereo not drawn) | inactive |
| C[C@]12C=CC(=O)C=C1[C@@H](F)C[C@@H]1[C@@H]2[C@@H](O)C[C@@]2(C)[C@H]1CC[C@]2(O)C(=O)CO | inactive |
| NC(=O)n1c(O)c(C(=O)c2cccs2)c2cc(Cl)ccc21 | inactive |
| CCC(=C(CC)c1ccc(O)cc1)c1ccc(O)cc1 | inactive |
| C#C[C@]1(O)CC[C@H]2[C@@H]3CCc4cc(OC5CCCC5)ccc4[C@H]3CC[C@@]21C | inactive |
| Cc1ccc(/C=N/n2c(-c3ccccc3)csc2=S)cc1 | inactive |
| COC(=O)C1=C(C)NC(COC(N)=O)=C(C(=O)OC(C)C)C1c1cccc(Cl)c1Cl (stereo not drawn) | inactive |
| COC(=O)C1=C(C)NC(C)=C(C(=O)OCC(C)=O)C1c1ccccc1[N+](=O)[O-] (stereo not drawn) | inactive |
| COCCOC(=O)C1=C(C)NC(C)=C(C(=O)OC/C=C/c2ccccc2)C1c1cccc([N+](=O)[O-])c1 (stereo not drawn) | inactive |
